{"source": "PubChem BioAssay", "note": "Unmarked numbers belong to inactive results. Active and inactive are the calls of the source.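 How the source made its calls: active means inhibition above the hit cutoff set in the earlier primary screen (cut at about 27% in these data); inactive means the rest.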"}
{"biological_target": "Protein phosphatase methylesterase 1 (Homo sapiens) (UniProt Q9Y570)", "sequence (Q9Y570 whole entry, looked up)": "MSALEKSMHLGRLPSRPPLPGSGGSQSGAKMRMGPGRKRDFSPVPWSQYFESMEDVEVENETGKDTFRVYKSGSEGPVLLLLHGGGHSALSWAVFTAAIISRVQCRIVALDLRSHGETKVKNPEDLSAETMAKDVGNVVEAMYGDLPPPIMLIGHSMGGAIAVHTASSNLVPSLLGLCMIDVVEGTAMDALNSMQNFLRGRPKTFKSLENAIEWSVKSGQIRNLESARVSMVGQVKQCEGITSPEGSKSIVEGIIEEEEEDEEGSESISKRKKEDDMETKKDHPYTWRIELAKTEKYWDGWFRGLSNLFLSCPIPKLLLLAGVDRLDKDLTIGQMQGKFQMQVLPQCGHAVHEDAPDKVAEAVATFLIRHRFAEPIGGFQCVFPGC", "assay": "human PME-1 methylesterase inhibition confirmation – biochemical, fluorescence polarization, FP-Rh probe, triplicate (AID 2171);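 further: 0% = enzyme with DMSO and 100% = wells lacking PME-1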", "settings": "recombinant PME-1, FP-Rh probe fluorescence polarization; at 5.9 µM; hits give high values"}
{"compound": "O=C(O)CSc1cc(NS(=O)(=O)c2ccc(Br)cc2)c2ccccc2c1O", "inhibition": "3.78%"}
{"compound": "c1ccc2sc(Nc3nc4cc5c(cc4s3)OCO5)nc2c1", "inhibition": "49.7% (active)"}
{"compound": "Cc1[nH]n(-c2ccccc2)c(=O)c1N=Nc1c(O)cc(S(=O)(=O)N(C)C)c2ccccc12", "inhibition": "74.3% (active)"}
{"compound": "O=C(CNc1cccc2ccccc12)N/N=C/C(Br)=C/c1ccccc1", "inhibition": "-1.47%"}
{"compound": "Cc1ccc(C)c(NC(=O)COC(=O)c2cccc3c2C(=O)c2ccccc2C3=O)c1", "inhibition": "92.7% (active)"}
{"compound": "O=C(c1ccc2c(c1)OCO2)N1CCCC(c2ccccc2)C1", "note": "(stereo not given)", "inhibition": "22%"}
{"compound": "COc1ccc(Nc2ncnc3sc(-c4ccccc4)cc23)cc1", "inhibition": "10.1%"}
{"compound": "Cc1cc2nc3c(=O)n(CCc4ccccc4)c(=O)[nH]c3nc2cc1N", "inhibition": "44.2% (active)"}
{"compound": "N#CCC(=O)Nc1ccc(C(=O)OCC(=O)Nc2ccccc2Sc2ccccc2)cc1", "inhibition": "-19%"}
{"compound": "COc1cc(/C=N/NC(=S)Nc2cccc(S(=O)(=O)N(C)C)c2)ccc1O", "inhibition": "14.1%"}
{"compound": "O=C(N=Nc1c(O)n(Cc2ccccc2)c2ccccc12)c1cc2ccccc2cc1O", "inhibition": "54.8% (active)"}
{"compound": "COc1ccc(-c2cc(-c3c(O)c(OC)c4occc4c3OC)[nH]n2)cc1", "inhibition": "19.9%"}
{"compound": "Cc1ncc(CO)c(/C=N/NC(=S)Nc2ccc(Cl)c(Cl)c2)c1O", "inhibition": "6.06%"}
{"compound": "CCOc1ccc(NC(=O)Nc2ccc3c(c2)N(C)C(=O)CS3)cc1", "inhibition": "14.8%"}
{"compound": "N#CC1=C(N)C(C#N)(C#N)C(c2cccnc2)C2CC(c3ccccc3)CC=C12", "note": "(stereo not given)", "inhibition": "83.5% (active)"}
{"compound": "Nc1c(C(=O)Nc2ccccc2)sc2nc(-c3ccco3)ccc12", "inhibition": "59.5% (active)"}
{"compound": "CCOc1cc(N(CC)CC)ccc1/C=C(/C#N)c1nc2ccccc2[nH]1", "inhibition": "8.91%"}
{"compound": "Cc1onc(NC(=O)NC(=O)c2c(Cl)cccc2Cl)c1Br", "inhibition": "17.4%"}
{"compound": "N#Cc1ccc(Nc2nc(-c3ccc(O)cc3O)cs2)cc1C(F)(F)F", "inhibition": "51.9% (active)"}
{"compound": "C/C(=N\\NC(=O)c1ccc(N/N=C(\\C)c2ccc(O)cc2)cc1)c1ccc(O)cc1", "inhibition": "43.4% (active)"}
{"compound": "CCC(=O)Oc1ccc(C/C(=N\\O)c2ccc(O)cc2O)o1", "inhibition": "43% (active)"}
{"compound": "CCOC(=O)CCc1c(C)nc(SCCCn2c(=O)[nH]c3ccccc32)c(C#N)c1C", "inhibition": "22.6%"}
{"compound": "CC#CCN1c2ccccc2[C@]23C[C@@H](C(=O)OC)N(C(=O)c4cc(C)oc4C)C2=NC(C(=O)OC)=C(C(=O)OC)[C@H]13", "inhibition": "29.6% (active)"}
{"compound": "CN(C)S(=O)(=O)c1cccc(NC(=S)NNC(=O)c2cc3ccccc3cc2O)c1", "inhibition": "-1.97%"}
{"compound": "COc1cc(/C=N/NC(=O)[C@H](Cc2c[nH]c3ccccc23)NC(=O)OCC(C)C)cc([N+](=O)[O-])c1O", "inhibition": "35.9% (active)"}
{"compound": "Cc1ccc(Nc2cc(C)c3c(O)cccc3n2)cc1C", "inhibition": "26.7% (active)"}
{"compound": "Cc1cc(N(C)C)ccc1N=Nc1ccc2ncccc2c1", "inhibition": "42.3% (active)"}
{"compound": "COc1ccccc1/C=C/C=N/n1c(-c2cc(-c3ccccc3)n[nH]2)n[nH]c1=S", "inhibition": "23.4%"}
{"compound": "Cc1ccc(Nc2c([N+](=O)[O-])ccc3c2=NC2(CCCCC2)N=3)cc1", "inhibition": "44.3% (active)"}
{"compound": "Fc1cccc2sc(Nc3nnc(-c4ccccc4)o3)nc12", "inhibition": "33% (active)"}
{"compound": "COc1ccc(OC)c(-c2c3cc(O)c(=O)cc-3oc3cc(O)c(O)cc23)c1", "inhibition": "169% (active)"}
{"compound": "N#CCCN(CCC#N)C(=O)C1c2ccccc2Oc2ccccc21", "inhibition": "-4.23%"}
{"compound": "Cc1ccc(C(=O)COC(=O)c2cccc(NC(=O)c3ccc([N+](=O)[O-])cc3[N+](=O)[O-])c2)cc1", "inhibition": "-3.98%"}
{"compound": "O=C(N/N=C/c1c[nH]c2ccccc12)c1sc2ccccc2c1Cl", "inhibition": "21.7%"}
{"compound": "CCOc1cccc(CNc2ccc(O)cc2)c1OCc1ccccc1Cl", "inhibition": "6.79%"}
{"compound": "O=C(CNc1ccc2ccccc2c1)N/N=C/c1ccc(OC(=O)/C=C/c2ccco2)cc1", "inhibition": "11.7%"}
{"compound": "Fc1ccc2nc(Nc3nc4cc5c(cc4s3)OCO5)sc2c1", "inhibition": "2.53%"}
{"compound": "C=CCn1c(O)c(N=Nc2ccccc2O)c2ccccc21", "inhibition": "29.2% (active)"}
{"compound": "C=C(C)COc1ccc(-c2[nH]ncc2-c2ccc(OC)c(OC)c2)c(O)c1", "inhibition": "22.1%"}
{"compound": "COc1cc2c(cc1OC)C(c1cc(Br)ccc1F)N(C(=O)CCl)CC2", "note": "(stereo not given)", "inhibition": "51.5% (active)"}
